Values without a mark were called inactive.

Sequence of UniProt Q9ULI3 (Q9ULI3 whole entry): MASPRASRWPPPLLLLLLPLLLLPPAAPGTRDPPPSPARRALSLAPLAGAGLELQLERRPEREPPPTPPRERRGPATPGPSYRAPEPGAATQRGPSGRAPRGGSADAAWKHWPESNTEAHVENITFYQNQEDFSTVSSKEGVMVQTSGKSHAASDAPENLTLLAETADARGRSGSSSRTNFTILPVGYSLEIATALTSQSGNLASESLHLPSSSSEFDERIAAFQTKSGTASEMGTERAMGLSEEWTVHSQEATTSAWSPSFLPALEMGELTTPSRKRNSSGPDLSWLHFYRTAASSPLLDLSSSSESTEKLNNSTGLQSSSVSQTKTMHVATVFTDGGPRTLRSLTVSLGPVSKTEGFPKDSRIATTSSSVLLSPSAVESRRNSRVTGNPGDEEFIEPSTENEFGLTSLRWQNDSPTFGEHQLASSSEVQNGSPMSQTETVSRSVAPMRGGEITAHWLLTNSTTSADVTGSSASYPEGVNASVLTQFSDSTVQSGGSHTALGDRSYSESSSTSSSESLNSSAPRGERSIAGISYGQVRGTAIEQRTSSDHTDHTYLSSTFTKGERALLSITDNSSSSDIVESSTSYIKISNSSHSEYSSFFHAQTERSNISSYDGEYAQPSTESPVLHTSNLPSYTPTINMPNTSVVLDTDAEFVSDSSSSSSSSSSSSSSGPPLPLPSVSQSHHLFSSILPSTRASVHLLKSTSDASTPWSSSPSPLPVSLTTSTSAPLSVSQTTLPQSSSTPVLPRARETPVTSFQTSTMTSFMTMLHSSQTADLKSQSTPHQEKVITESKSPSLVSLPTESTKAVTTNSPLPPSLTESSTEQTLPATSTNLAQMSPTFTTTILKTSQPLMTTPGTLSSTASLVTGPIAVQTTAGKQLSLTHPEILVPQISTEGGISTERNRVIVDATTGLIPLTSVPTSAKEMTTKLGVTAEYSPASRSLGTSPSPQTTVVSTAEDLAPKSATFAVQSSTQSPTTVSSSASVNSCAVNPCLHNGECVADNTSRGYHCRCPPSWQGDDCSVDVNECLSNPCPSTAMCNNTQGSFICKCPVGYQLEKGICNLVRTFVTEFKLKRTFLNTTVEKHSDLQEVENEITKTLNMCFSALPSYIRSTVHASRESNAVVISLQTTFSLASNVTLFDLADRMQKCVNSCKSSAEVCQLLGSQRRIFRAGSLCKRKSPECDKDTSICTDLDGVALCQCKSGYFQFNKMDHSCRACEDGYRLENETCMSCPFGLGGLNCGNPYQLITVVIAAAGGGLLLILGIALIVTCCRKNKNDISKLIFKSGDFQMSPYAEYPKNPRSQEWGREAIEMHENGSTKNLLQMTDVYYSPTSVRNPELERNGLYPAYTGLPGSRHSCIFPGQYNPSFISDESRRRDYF
Sequence of UniProt P08962 (P08962 whole entry): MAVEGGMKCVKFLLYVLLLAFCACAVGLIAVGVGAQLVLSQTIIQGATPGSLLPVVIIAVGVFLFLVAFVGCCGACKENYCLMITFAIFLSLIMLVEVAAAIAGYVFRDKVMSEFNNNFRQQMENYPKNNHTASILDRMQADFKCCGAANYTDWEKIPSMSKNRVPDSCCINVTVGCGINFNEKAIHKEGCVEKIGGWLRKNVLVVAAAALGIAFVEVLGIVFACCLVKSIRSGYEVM
Sequence of UniProt P35579 (P35579 whole entry): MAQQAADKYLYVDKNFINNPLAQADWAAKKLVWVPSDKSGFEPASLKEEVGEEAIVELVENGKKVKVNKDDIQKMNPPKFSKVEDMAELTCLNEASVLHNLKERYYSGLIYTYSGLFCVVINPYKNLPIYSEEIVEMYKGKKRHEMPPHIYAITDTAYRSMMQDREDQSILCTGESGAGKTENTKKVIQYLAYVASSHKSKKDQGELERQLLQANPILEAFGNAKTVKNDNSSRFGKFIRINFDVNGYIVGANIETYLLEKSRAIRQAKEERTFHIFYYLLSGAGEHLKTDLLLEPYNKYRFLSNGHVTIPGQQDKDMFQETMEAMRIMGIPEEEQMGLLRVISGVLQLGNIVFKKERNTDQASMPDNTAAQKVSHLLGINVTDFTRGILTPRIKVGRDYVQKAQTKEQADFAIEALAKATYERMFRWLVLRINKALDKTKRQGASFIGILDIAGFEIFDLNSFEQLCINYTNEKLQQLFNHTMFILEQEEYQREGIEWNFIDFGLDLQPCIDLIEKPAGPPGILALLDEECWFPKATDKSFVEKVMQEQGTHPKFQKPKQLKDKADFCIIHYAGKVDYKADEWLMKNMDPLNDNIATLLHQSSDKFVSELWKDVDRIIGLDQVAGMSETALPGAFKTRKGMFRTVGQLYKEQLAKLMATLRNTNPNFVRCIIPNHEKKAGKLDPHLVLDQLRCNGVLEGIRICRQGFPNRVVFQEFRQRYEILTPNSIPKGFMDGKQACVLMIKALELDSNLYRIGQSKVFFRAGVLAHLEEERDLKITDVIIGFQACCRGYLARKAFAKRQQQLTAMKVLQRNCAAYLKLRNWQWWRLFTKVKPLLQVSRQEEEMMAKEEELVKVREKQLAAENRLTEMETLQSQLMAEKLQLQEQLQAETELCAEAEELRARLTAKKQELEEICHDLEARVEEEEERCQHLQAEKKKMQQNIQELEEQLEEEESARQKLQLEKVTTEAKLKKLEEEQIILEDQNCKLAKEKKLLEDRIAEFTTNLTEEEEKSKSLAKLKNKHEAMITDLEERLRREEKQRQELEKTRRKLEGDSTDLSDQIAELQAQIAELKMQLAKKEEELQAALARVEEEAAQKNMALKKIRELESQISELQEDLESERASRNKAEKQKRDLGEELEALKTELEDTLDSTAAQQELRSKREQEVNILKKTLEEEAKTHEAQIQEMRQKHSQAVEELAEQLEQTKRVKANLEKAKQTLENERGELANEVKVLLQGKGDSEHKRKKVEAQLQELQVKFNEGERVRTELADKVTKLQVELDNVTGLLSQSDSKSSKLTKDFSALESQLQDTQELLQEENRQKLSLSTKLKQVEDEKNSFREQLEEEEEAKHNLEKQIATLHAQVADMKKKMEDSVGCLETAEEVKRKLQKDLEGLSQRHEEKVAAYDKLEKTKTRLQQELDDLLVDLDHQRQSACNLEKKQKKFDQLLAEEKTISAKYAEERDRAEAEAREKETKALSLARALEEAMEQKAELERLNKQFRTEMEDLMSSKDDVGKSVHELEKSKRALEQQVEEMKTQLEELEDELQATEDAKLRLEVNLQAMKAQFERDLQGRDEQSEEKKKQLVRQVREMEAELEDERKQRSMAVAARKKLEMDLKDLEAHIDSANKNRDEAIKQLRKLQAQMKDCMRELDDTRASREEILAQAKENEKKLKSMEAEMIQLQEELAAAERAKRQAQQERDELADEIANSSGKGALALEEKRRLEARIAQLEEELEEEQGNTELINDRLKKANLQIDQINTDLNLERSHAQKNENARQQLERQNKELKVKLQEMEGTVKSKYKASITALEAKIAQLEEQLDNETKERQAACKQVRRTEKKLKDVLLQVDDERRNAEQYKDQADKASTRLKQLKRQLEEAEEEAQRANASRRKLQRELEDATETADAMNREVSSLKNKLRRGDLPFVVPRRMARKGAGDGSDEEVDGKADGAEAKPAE
Sequence of UniProt Q9H307 (Q9H307 whole entry): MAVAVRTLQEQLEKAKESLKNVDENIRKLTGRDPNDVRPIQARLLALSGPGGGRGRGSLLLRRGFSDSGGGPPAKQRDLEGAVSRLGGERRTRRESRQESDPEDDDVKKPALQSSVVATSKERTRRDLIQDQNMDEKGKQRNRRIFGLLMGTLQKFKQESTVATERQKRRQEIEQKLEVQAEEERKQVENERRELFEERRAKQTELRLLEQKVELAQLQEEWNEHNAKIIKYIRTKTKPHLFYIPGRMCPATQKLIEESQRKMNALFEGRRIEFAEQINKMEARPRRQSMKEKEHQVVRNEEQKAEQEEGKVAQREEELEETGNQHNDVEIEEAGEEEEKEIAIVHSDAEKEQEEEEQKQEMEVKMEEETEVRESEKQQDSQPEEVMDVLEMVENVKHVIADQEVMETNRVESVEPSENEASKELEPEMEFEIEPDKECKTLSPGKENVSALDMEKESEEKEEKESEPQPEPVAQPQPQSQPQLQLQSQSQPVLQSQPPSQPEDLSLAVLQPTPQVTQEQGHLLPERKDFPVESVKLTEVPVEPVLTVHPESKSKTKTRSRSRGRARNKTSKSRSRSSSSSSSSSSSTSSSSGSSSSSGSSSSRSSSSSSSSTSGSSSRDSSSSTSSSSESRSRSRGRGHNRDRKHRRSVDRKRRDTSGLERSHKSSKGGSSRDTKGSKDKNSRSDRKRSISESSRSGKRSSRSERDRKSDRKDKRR
Sequence of UniProt P07737 (P07737 whole entry): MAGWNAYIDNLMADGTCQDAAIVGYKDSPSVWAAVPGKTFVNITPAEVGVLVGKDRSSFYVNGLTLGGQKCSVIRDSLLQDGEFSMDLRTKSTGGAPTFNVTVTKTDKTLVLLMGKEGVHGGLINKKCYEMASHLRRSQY
Sequence of UniProt P17813 (P17813 whole entry): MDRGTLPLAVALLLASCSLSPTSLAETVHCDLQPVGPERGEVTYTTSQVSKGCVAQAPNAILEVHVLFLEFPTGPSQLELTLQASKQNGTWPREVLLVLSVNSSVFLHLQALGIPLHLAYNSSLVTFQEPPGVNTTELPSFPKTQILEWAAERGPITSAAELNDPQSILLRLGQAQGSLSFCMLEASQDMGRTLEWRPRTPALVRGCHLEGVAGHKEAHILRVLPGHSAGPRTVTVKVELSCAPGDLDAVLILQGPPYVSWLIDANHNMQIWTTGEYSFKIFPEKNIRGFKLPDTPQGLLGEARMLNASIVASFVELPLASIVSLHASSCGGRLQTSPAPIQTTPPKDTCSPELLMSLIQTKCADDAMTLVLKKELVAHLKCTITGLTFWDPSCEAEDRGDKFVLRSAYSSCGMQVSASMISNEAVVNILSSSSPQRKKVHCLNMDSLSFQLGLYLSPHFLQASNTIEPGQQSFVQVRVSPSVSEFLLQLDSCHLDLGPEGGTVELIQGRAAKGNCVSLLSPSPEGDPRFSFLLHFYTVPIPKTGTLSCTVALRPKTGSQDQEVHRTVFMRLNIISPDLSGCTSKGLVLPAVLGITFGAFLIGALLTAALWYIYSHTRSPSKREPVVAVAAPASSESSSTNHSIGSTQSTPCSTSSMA

Compound in this assay: C#CCNC(=O)CCSSCCC(=O)NCCc1ccc(C=O)c(C=O)c1
The experiment in a line: lysine labeling ratio R10:1 (500 µM / 50 µM probe), SILAC-ABPP in living cells; higher = lower intrinsic lysine reactivity toward the probe, active = 2 or less. To be noted: HeLa; probe concentrations 500 vs 50 µM. A digest of the protocol: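 The two probe levels, 50 µM and 500 µM, of an alkyne-tagged, disulfide-linked lysine probe were applied to living light and heavy SILAC HeLa cells in PBS at room temperature, and the labels were run in both forward and reverse orientation. Mixed lysates underwent biotin-azide click chemistry, trypsin digestion, neutravidin capture, DTT release and alkylation before LC-MS/MS on a TIMS-TOF Pro. R is the filtered median high-probe/low-probe MS1 peptide ratio for each lysine, summarised as the median over forward and reverse replicates. Nothing above 20 is reported; such values are set to 20.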
For “PLXNB2 (lysine site: K1121) (UniProt O15031)”, the “lysine labeling ratio R10:1” value is 0.81 (active).

As for “ENG (lysine site: K402) (UniProt P17813)”, the “lysine labeling ratio R10:1” value is 2.25.

In the case of “SPTBN1 (lysine site: K1913) (UniProt Q01082)”, the “lysine labeling ratio R10:1” value was 4.33.

As for “ITGA3 (lysine site: K638) (UniProt P26006)”, the “lysine labeling ratio R10:1” value is 5.04.

Turning to “CD63 (lysine site: K162) (UniProt P08962)”, the “lysine labeling ratio R10:1” value was 4.92.

Consider “LAMP1 (lysine site: K137) (UniProt P11279)”, for which the “lysine labeling ratio R10:1” value is 2.74.

With “MYH9 (lysine site: K1389) (UniProt P35579)”, the “lysine labeling ratio R10:1” value is 2.38.

As to “PNN (lysine site: K262) (UniProt Q9H307)”, the “lysine labeling ratio R10:1” value was 1.08 (active).

Regarding “SPTBN2 (lysine site: K1909) (UniProt O15020)”, the “lysine labeling ratio R10:1” value is 1.63 (active).

As to “ANPEP (lysine site: K379) (UniProt P15144)”, the “lysine labeling ratio R10:1” value was 0.5 (active).

“FLNB (lysine site: K1005) (UniProt O75369)”: the “lysine labeling ratio R10:1” value was 4.49.

With “PFN1 (lysine site: K70) (UniProt P07737)”, the “lysine labeling ratio R10:1” value is 2.2.

Turning to “SPTAN1 (lysine site: K190) (UniProt Q13813)”, the “lysine labeling ratio R10:1” value is 4.11.

Turning to “COL5A1 (lysine site: K1708) (UniProt P20908)”, the “lysine labeling ratio R10:1” value was 1.7 (active).

Take “HEG1 (lysine site: K1178) (UniProt Q9ULI3)”: the “lysine labeling ratio R10:1” value was 4.55.

Turning to “PLOD2 (lysine site: K412) (UniProt O00469)”, the “lysine labeling ratio R10:1” value was 7.56.

The record behind these values is the supplement of paper PMC11001985.
